Assay outcomes: PubChem, several laboratories
Sampled rows, rich in hits. Any-hit rate of the full collection: about 4%.
VHR inh abs: VHR1 phosphatase inhibitors, primary screen, biochemical, absorbance, uHTS; inhibition, % at 13.3 µM; Dual specificity protein phosphatase 3 (Homo sapiens), P51452; AID 1654, 2009; recombinant VHR phosphatase, pNPP absorbance; 290,000 compounds, 0.52% hits; in the data active = inhibition above about 50%
Target sequence (P51452 whole entry, looked up): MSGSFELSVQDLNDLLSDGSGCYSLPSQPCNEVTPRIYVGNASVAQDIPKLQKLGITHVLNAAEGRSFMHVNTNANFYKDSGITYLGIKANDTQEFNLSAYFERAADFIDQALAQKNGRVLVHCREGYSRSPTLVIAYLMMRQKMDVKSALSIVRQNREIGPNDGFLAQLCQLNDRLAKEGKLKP
BoNT F protease: BoNT/F light chain protease inhibitors, primary screen, biochemical, flow cytometry, MLPCN library; inhibition, % at 10 µM; Multiplex microsphere protease cleavage assay; Botulinum neurotoxin type F light chain protease (Clostridium botulinum); 360,000 compounds, 0.22% hits; in the data active = inhibition above about 35%, passing the limit was not always enough; inconclusive = no clear call, values can overlap the other calls; note: plate controls were buffer without enzyme for full effect and enzyme alone for no effect
Bead autofluor: counter-screen for toxin protease inhibitors: compound fluorescence. compound autofluorescence counterscreen, microsphere flow cytometry; active compounds read high. fluorescence intensity (no concentration beside the values). 360,000 compounds, 3.1% hits. AID 624483; in the data active = fluorescence intensity above about 16000; inconclusive = no clear call, values can overlap the other calls
MazEF act: activators of E. coli MazEF toxin-antitoxin RNase, primary screen, biochemical, fluorescence, uHTS; Endoribonuclease toxin MazF (Escherichia coli (strain K12)), P0AE70; AID 504720, 2011; activation, % at 20 µM; FAM/BHQ RNA-DNA oligo cleavage fluorescence, 5 h; 350,000 compounds, 0.32% hits; in the data active = activation above about 50%
Target sequence (P0AE70 whole entry, looked up): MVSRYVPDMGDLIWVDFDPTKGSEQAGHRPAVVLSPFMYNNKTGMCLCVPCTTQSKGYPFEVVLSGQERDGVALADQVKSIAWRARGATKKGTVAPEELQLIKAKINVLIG
Anthrax LF prot: Bacillus anthracis LF protease inhibitors, primary screen, biochemical, multiplex microsphere, MLPCN library | inhibition, % at 10 µM | 360,000 compounds, 0.12% hits | multiplex microsphere protease cleavage assay | Lethal factor (Bacillus anthracis), P15917; note: plate controls were buffer without enzyme for full effect and enzyme alone for no effect
BoNT-A LC inh2: BoNT/A light chain protease inhibitors, primary screen, biochemical, flow cytometry, MLPCN library; 360,000 compounds, 0.17% hits; multiplex microsphere protease substrate cleavage; inhibition, % at 10 µM; note: plate controls were buffer without enzyme for full effect and enzyme alone for no effect
* hit, by the source's call; ? = inconclusive; nt = no result given. Cut-off read from the data, not from the text of the source, unless noted: active = inhibition above about 30%; inconclusive = no clear call, values can overlap the other calls; inactive = below that.

SMILES	VHR inh abs	BoNT F protease	Bead autofluor	MazEF act	Anthrax LF prot	BoNT-A LC inh2
CCCN(CCC)CCNC(=O)C1c2ccccc2C(=O)N2CCc3ccccc3C12 (stereo not given)	27	-6	3717	4	-4	0
CCc1nnc(NC(=O)CSc2nc3ccccc3o2)s1	23	2	22539*	-5	-1	1
COc1cc(CC(=O)Nc2ccc(S(=O)(=O)N(C)C)cc2)cc(OC)c1OC	10	3	23513*	-4	0	0
O=C1CC(c2cccc(Br)c2)C2=C(COC2=O)N1 (stereo not given)	18	0	4573	6	5	-1
CCOC(=O)c1c(C2COc3ccccc3O2)csc1NC(=O)c1ccco1 (stereo not given)	28	0	21244*	-10	0	-1
O=c1cc(CSc2nnc(COc3ccc(Cl)cc3)o2)c2ccccc2[nH]1	-15	-4	4792	51*	2	-1
CC(=O)N/C(=C\c1ccccc1)C(=O)OCC(=O)NC1CCCC1	58*	-11	10048	-4	-3	-1
COc1ccc(S(=O)(=O)Nc2ccc3c(c2)C(=O)N([C@H](C)CO)C[C@H](C)[C@@H](CN(C)S(=O)(=O)c2cccs2)O3)cc1	nt	1	3090	54*	-6	0
O=S(=O)(c1ccc(Br)s1)N1CCC(Cc2ccccc2)CC1	12	0	23471*	-22	-2	1
Cc1ccnc(-n2c(-c3ccccc3)nc3ccccc3c2=O)c1	3	1	19731*	0	0	4
O=C(N1CCOCC1)n1nnc2ccccc21	10	-2	22842*	3	0	-1
COc1ccc(N2CCC(CNC(=O)Nc3ccc(Cl)cc3)C2)cc1 (stereo not given)	52*	-33	?	24	-20	0
COc1ccc(Cn2c(CCC(=O)Nc3ccc(CC#N)cc3)nc3cccnc32)cc1	12	1	22433*	-1	-2	2
CC(C)CC(=O)NC(Nc1ccccc1F)C(Cl)(Cl)Cl (stereo not given)	1	0	3128	5	-7	-1
CC(C(=O)c1ccc(Br)cc1)[n+]1cccc(NC(=O)c2ccccc2)c1 (stereo not given)	5	4	2596	27	0	0
Cc1cccc(C)c1NC(=O)CNC(=O)c1ccc(S(=O)(=O)NCc2ccco2)cc1	nt	7	3740	-2	-2	0
CC(C)(C)C(=O)C[n+]1cccc(C(N)=O)c1	14	-9	2490	6	-3	-1
O=C1CC(c2ccccc2)CC(O)=C1C=NC1CCCCCC1 (stereo not given)	6	3	10019	5	-2	1
O=C(CSc1nc2ccccc2c(=O)n1CC1CCCO1)NCc1ccccc1 (stereo not given)	17	-10	2837	9	-5	-1
CCC(C)(C)NC(=O)CN(Cc1cccs1)C(=O)CNS(=O)(=O)c1ccc(C)cc1	-21	-2	16739*	11	-3	-1
c1ccc(-c2nc(N3CCOCC3)cc(N3CCOCC3)n2)cc1	3	-2	4649	0	0	-1
COc1ccc(-c2c(C)nn3c(N4CCN(Cc5ccccc5)CC4)cc(C)nc23)cc1OC	25	-6	6083	13	8	0
COCCNC(=O)C1CCCN(c2ncccn2)C1 (stereo not given)	6	0	21959*	0	-2	2
O=C(c1csc2c1CCCC2)N1CCCCC1	-12	1	4131	2	0	1
CN(C)/C=C1\C(=O)N(c2ccc(Oc3ccccc3)cc2)CS1=O (stereo not given)	24	1	22670*	7	-1	1
SMILES	VHR inh abs	BoNT F protease	Bead autofluor	MazEF act	Anthrax LF prot	BoNT-A LC inh2
O=C(NNC1OC(CO)C(O)C(O)C1O)c1cccnc1 (stereo not given)	10	2	3910	3	3	0
CC(=O)c1cccc(N(CC(=O)Nc2ccc(F)cc2F)S(C)(=O)=O)c1	-7	1	22378*	5	-4	1
CCOc1ccc(S(=O)(=O)N/N=C2/CC(c3ccccc3)Oc3ccccc32)cc1 (stereo not given)	30	12	19045*	5	-6	8
Cc1onc(-c2c(Cl)cccc2Cl)c1C(=O)Nc1ccc2c(c1)OCCO2	14	nt	nt	11	nt	nt
Cc1noc(C)c1C(=O)OCC(=O)Nc1ccc(S(N)(=O)=O)cc1	nt	4	3879	-1	-12	0
CN1C(=O)N(C)C2CC1N(C)C(=O)N2C	-2	-5	10310	9	-1	-1
Cc1ccccc1OCCC(=O)Nc1ccccc1C(=O)N1CCCCC1	nt	-14	3738	10	2	-1
COc1ccc(-c2cc(-c3ccccc3)nc(SCC(=O)Nc3ncc(C)s3)c2C#N)cc1	1	-10	2500	-46	-4	-1
CC(C(=O)NCC1CCCO1)N(C(=O)c1snc(C(N)=O)c1N)c1ccccc1 (stereo not given)	-5	1	23246*	8	-1	0
COCCCNC(=O)CCc1nc2cccnc2n1Cc1ccccc1	15	-2	23819*	0	-2	0
O=C1N2CN(C(c3ccccc3)c3ccccc3)CN=C2SC1(CO)CO	-4	-1	10655	4	-9	-2
COCCNC(=O)CSc1nc2ccccc2c(=O)n1CCCC(=O)NCc1ccccc1	32	1	22634*	0	-4	?
O=C(Cc1ccccc1)Nc1ccc(NC(=O)c2ccc(Br)cc2)cc1	-2	?	4171	-3	-8	-9
Cc1cc2cc(C=C(C#N)C#N)c(Cl)nc2cc1C	5	1	2089	53*	-1	0
Cc1cccc(NC(=O)CN2C(=O)S/C(=C\c3ccc(-c4cccc(C(=O)O)c4C)o3)C2=O)c1	6	nt	nt	-51	nt	nt
O=C(c1ccc([N+](=O)[O-])cc1)N(Cc1ccc(Cl)cc1Cl)N1C(=O)CCCC1=O	17	5	22479*	-3	-6	2
COC(=O)Cc1c(C)c2ccc(OCC(=O)N(C)C)cc2oc1=O	51*	5	15958	5	-1	1
CCCCSc1nc2ccccc2n1CC(=O)O	18	-5	2360	-20	0	0
O=C(CSc1nnnn1C1CCCCC1)N1CCOCC1	2	-2	2481	11	-1	0
Cc1nn(Cc2ccc(Cl)cc2)c(C)c1NC(=O)c1cc(-c2ccc3c(c2)OCO3)on1	-4	-9	10100	-32	-4	-2
CCCCNC(=O)COC(=O)c1cc(F)c(F)cc1Cl	10	-1	23808*	-2	-1	0
N#CC1(c2ccccc2)CCC(=NNS(=O)(=O)c2ccccc2)CC1 (stereo not given)	nt	-2	4186	1	4	0
